Source: PubChem (National Center for Advancing Translational Sciences (NCATS))
TDP1 cell noCPT: qHTS for Inhibitors of human tyrosyl-DNA phosphodiesterase 1 (TDP1): qHTS in cells in absence of CPT. DT40 Tdp1-/- hTDP1 cells, no CPT, ATP luminescence, 48 h. AID 686978, 2013. 15% of 420,000 active. Potency, µM (doses to about 46.2 µM), most hits filed as inhibitors; note: nearly all actives have a fitted effect of over 55% in size
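Readout: luminescence from CellTiter-Glo after 30 min in the dark at RT. Cells: DT40 Tdp1-/- with stable hTDP1, 400/well. Exposure: compounds alone, ≥48 hr, 37 °C.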
TDP1 cell CPT: growth inhibition of DT40 Tdp1-/-;hTDP1 cells with camptothecin (screen for TDP1 inhibitors); chicken DT40 Tdp1-/-;hTDP1 cells + 20 nM CPT, ATP luminescence, 48 h; Potency, µM (series often up to 46.2 µM), most hits filed as inhibitors; 12% of 420,000 active; AID 686979; note: nearly all actives have a fitted effect of over 55% in size
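Chicken DT40 Tdp1-/- cells stably complemented with human TDP1 were seeded at 400 cells/well in medium containing 20 nM camptothecin, exposed to pin-transferred compounds, and grown at 37 °C for at least 48 hr. Viability was read as ATP luminescence.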
HT1080-NT tox: kills 2HG-producing HT-1080-NT fibrosarcoma cells; HT-1080-NT fibrosarcoma viability, CellTiter-Glo ATP luminescence, 48 h; 1.6% of 360,000 active; Potency, µM (doses to about 46.1 µM), most hits filed as cytotoxic; AID 686970;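 note: NT is the 2HG producing partner of a matched IDH1 knockdown line; nearly all actives have a fitted effect of over 55% in size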
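Toxicity toward the 2HG-producing NT line was scored as %Activity, normalised to DMSO and no-cell wells, from CellTiter-Glo luminescence after 48 hours' treatment.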
HT1080 IDH1KD tx: HT-1080 IDH1 knockdown cell toxicity (counter line); HT-1080 IDH1 knockdown viability, ATP luminescence, 48 h; Potency, µM (doses to about 46.1 µM), usual class: cytotoxic; 2% of 360,000 active; AID 686971
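Knockdown cells (IDH1KD HT-1080) received compounds 2 h after plating at 750 cells/well and were kept 48 h at 37 °C in 5% FBS RPMI. A CellTiter-Glo luminescence read gave % activity for curve fitting.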
IL-1B inflam inh: inhibitors of inflammasome signaling (IL-1 beta secretion); THP-1 LPS/ATP IL-1B secretion, AlphaLISA, 16 h; active compounds read low; activity change, % at 57.5 µM; 4.7% of 360,000 active; in the data active = activity change below about -50%; inconclusive = mostly about -30% to -49%
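THP-1 cells pretreated 1 hr with compounds (up to 57.5 uM final), then stimulated with LPS (250 ng/mL final) plus ATP (1.25 mM final); secreted IL-1B measured by AlphaLISA after 16 hr, decreased signal indicating inhibition.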
Each line names hits and unclear results; the compound was inactive in the other large screens. The list is not random: actives were taken first. Their share in the collection is about 19%. Unless noted, calls come from the whole dose curve; as a rule, active = well fitted curve in the direction sought with a large enough effect; inconclusive = small, poorly fitted or top-dose-only effect, or another doubt; inactive = no such curve, though single readings can be large; an effect the other way counts as inactive or inconclusive.

CC[C@]12c3[nH]c4cc(-c5ccco5)ccc4c3CCN1C(=O)[C@@H](CC(=O)NCc1ccco1)C[C@@H]2C(=O)N1CCN(C(=O)C2CC2)CC1	TDP1 cell noCPT 16µM, TDP1 cell CPT 16µM
COc1ccc(C(=O)N(C)CCOc2ccc(Cl)cc2)cc1S(=O)(=O)N1CCCC1	TDP1 cell noCPT inconclusive, TDP1 cell CPT inconclusive
COc1ccc([C@@H]2C=C(C(=O)O)O[C@H](OCCCCO)C2)cc1	none
COC(=O)c1nn(-c2ccccc2)c(Cl)c1/C=N/O	none
Cc1nc2ccccc2c2oc(C(=O)NCCCN3CC(C)CC(C)C3)cc12 (stereo not drawn)	TDP1 cell CPT inconclusive
COc1ccc(CCn2c(-c3cc([N+](=O)[O-])cc([N+](=O)[O-])c3)nc3nc4ccccc4nc32)cc1	TDP1 cell noCPT inconclusive, TDP1 cell CPT inconclusive
CC1(C)CC(Cc2ccccc2C(F)(F)F)N(C(=O)OC(C)(C)C)C1 (stereo not drawn)	TDP1 cell noCPT inconclusive, TDP1 cell CPT inconclusive
CCc1ccc(OCC(=O)Nc2cccc3c2CCCC3)cc1	TDP1 cell noCPT inconclusive, TDP1 cell CPT inconclusive
Cc1cccnc1NC(=O)CN1C(=O)COc2ccc(Cl)cc21	none
CC(OC(=O)c1cc(Br)ccc1O)C(=O)Nc1ccc(S(=O)(=O)N2CCCC2)cc1 (stereo not drawn)	TDP1 cell noCPT 16µM, TDP1 cell CPT inconclusive, HT1080-NT tox inconclusive, HT1080 IDH1KD tx inconclusive, IL-1B inflam inh inconclusive
Cc1ccc2nc(SCc3nnc(-c4cccs4)o3)[nH]c2c1	TDP1 cell noCPT 11.6µM, TDP1 cell CPT inconclusive
O=c1[nH]nc(CNc2ccc(Cl)cc2Cl)c2ccccc12	TDP1 cell noCPT inconclusive, TDP1 cell CPT inconclusive, HT1080 IDH1KD tx inconclusive
Cc1cc(OCC(=O)NNC(=O)c2cnccn2)cc(C)c1Cl	TDP1 cell noCPT 5.8µM, TDP1 cell CPT 10µM, HT1080-NT tox inconclusive, HT1080 IDH1KD tx inconclusive
CC(C)n1ncc2c(C(=O)N3CCN(c4ccc(F)cc4)CC3)cc(-c3ccccc3)nc21	TDP1 cell noCPT inconclusive, TDP1 cell CPT inconclusive, IL-1B inflam inh -58
CC(=O)Nc1ccc(C(=O)N2CCCC(c3cc(C(=O)Nc4ccccc4)no3)C2)cc1 (stereo not drawn)	TDP1 cell CPT inconclusive
CSCCC(NS(=O)(=O)c1ccc2c(c1)OCCO2)C(=O)N(C)Cc1ccc(F)cc1 (stereo not drawn)	TDP1 cell noCPT 13µM, TDP1 cell CPT 23.1µM
CC1(C)CCCC2(C)C3C(O)CC2(C)C(O)C31 (stereo not drawn)	none (no result: HT1080-NT tox, HT1080 IDH1KD tx, IL-1B inflam inh)
COc1cc(Br)c(C[N+]2(CCOCCC3CCC4CC3C4(C)C)CCOCC2)cc1OC (stereo not drawn)	TDP1 cell noCPT 1.9µM, TDP1 cell CPT 1.9µM (no result: HT1080-NT tox, HT1080 IDH1KD tx, IL-1B inflam inh)
COC(=O)c1[nH]c2ccc(F)cc2c1NS(=O)(=O)c1ccc(OC)cc1	TDP1 cell noCPT 3.26µM, TDP1 cell CPT 3.26µM, HT1080-NT tox 5.17µM, HT1080 IDH1KD tx inconclusive
COCCNC(=O)C1(C)CCCN(Cc2ccc(OC)cc2)C1 (stereo not drawn)	HT1080-NT tox inconclusive
O=C(Cn1c(=O)c2cccn2c2ccccc21)NCCc1ccccc1	none
O=C(CCn1c(=S)[nH]c2ccccc2c1=O)NCCc1ccc(Cl)cc1	TDP1 cell noCPT inconclusive
COc1ccccc1-c1noc(-c2ccc(NCc3ccco3)c([N+](=O)[O-])c2)n1	TDP1 cell noCPT 11.6µM, TDP1 cell CPT 11.6µM (no result: HT1080-NT tox, HT1080 IDH1KD tx, IL-1B inflam inh)
COc1ccc(C(c2nnnn2Cc2ccc(F)cc2)N2CCN(c3ccc(OC)cc3)CC2)cc1 (stereo not drawn)	TDP1 cell noCPT 15µM, TDP1 cell CPT 23µM
NC(=O)c1cccc(-c2ccnc3c2CC(C(=O)NCc2cccc(Cl)c2)O3)c1 (stereo not drawn)	TDP1 cell noCPT 15µM, TDP1 cell CPT 16µM, HT1080-NT tox inconclusive, HT1080 IDH1KD tx 9.2µM
COc1ccc2[nH]c(=O)c(CN(CC3CCCO3)C(=S)Nc3ccc(C)cc3)cc2c1 (stereo not drawn)	TDP1 cell noCPT 16.4µM
CCN(Cc1ccncc1)Cc1nc(Cc2ccccc2Cl)no1	TDP1 cell noCPT 13µM, TDP1 cell CPT inconclusive, HT1080-NT tox inconclusive
